According to PubChem BioAssay (NCATS):
Several values for one entry are separate records, joined by “and”; a condition that tells them apart may be missing. Equal values may be shown once. Results filed as inconclusive are left out. Activity calls are given as the source filed them. Unless noted, calls follow the shape of the dose curve; as a rule, active = well fitted curve in the direction sought with a large enough effect; inconclusive = small, poorly fitted or top-dose-only effect, or another doubt; inactive = no such curve, though single readings can be large; an effect the other way counts as inactive or inconclusive.

What was measured:
[1] = test system: Tov-21-G; assay: Primary qHTS to identify gynecologic anti-cancer compounds using libraries of approved drugs and bioactive compounds (AID 1345084); conditions: Gynecologic cancer cell panel viability, ATPlite luminescence, 48 h; series mostly up to 57.5 µM; also: % is scaled to controls: 0 for no effect and ±100 for the full control effect; nearly all actives have a fitted effect of over 55% in size
Outline: (§1)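 Cell viability after 48 h drug treatment, ATPlite luminescence readout; five doses.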

[2] = test system: Tov112D; assay: as above; conditions: Gynecologic cancer cell panel viability, ATPlite luminescence, 48 h; series mostly up to 57.5 µM
Outline: as §1

[3] = Drug repurposing screens with cells derived from glioblastoma tumor samples (AID 1345199); conditions: GBM patient neurospheres viability, ATP luminescence, 48 h; also: nearly all actives have a fitted effect of over 40% in size; also: potency is read from the fitted curve at half-maximal effect; as to activity, negative = cell killing: % is scaled to controls: 0 for no effect and ±100 for the full control effect
Outline: (§2)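 Four patient lines of CD133+ GBM neurospheres were screened at several concentrations; hits were retested in those lines plus three slower-growing GBM lines, using 48-hour treatment and ATP-based viability.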

[4] = test system: astro; assay: as above; conditions: viability, ATP luminescence, 48 h; series mostly up to 45.9 µM
Outline: as §2

[5] = target: Nuclear receptor subfamily 1 group I member 2 (Rattus norvegicus) (UniProt Q9R1A7); assay: qHTS assay for small molecule activators of the rat pregnane X receptor (rPXR) signaling pathway (AID 651751; call rule not given here; also: 0% is about no effect); conditions: rPXR reporter cells, luciferase (One-Glo), 24 h
[6] = qHTS assay for small molecule activators of the human pregnane X receptor (PXR) signaling pathway (AID 720659; call rule not given here; also: 0% is about no effect)
[7] = at 45.9 µM (top of the series), tumour line B
[8] = at 45.9 µM (top of the series), tumour line D
[9] = at 46.1 µM (top of the series), tumour line C
[10] = at 20 µM (top of the series), tumour line C
[11] = at 21.2 µM (top of the series), tumour line B
[12] = at 21.2 µM (top of the series), tumour line D
[13] = at 46 µM (top of the series), tumour line A

Nuclear receptor subfamily 1 group I member 2 (Rattus norvegicus), sequence (Q9R1A7 whole entry, looked up): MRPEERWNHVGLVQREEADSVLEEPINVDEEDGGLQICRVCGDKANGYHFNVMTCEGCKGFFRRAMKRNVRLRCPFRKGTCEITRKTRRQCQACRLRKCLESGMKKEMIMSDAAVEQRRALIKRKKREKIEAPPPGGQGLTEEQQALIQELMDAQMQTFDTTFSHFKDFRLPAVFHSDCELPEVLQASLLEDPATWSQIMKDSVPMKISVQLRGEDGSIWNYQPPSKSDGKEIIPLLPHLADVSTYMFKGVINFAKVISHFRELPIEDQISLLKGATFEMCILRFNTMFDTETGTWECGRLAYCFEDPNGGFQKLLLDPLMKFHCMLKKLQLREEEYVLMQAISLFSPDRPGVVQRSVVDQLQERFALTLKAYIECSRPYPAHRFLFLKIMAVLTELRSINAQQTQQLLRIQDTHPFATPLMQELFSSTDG

Nc1ncnc(Nc2ccccc2)n1
inactive: outcome [1] | outcome [2] | activity, negative = cell killing [3, 7] -14.8% | activity, negative = cell killing [3, 8] -23.1% | activity, negative = cell killing [3, 9] -21.6% | outcome [4]

CCOC(=O)[C@H](CCc1ccccc1)N[C@@H](C)C(=O)N1Cc2cc(OC)c(OC)cc2C[C@H]1C(=O)O
inactive: outcome [1] | outcome [2] | activity, negative = cell killing [3, 7] -9.77% | activity, negative = cell killing [3, 8] -6.92% | activity, negative = cell killing [3, 9] -6.4% | outcome [4]

CCC(C)(CN(C)C)OC(=O)c1ccccc1 (stereo unspecified)
inactive: outcome [1] | outcome [2] | activity, negative = cell killing [3, 10] -12.8% | activity, negative = cell killing [3, 11] -2.39% | activity, negative = cell killing [3, 12] -5.13% | outcome [4]

CC(=O)Nc1cccc(O)c1
inactive: outcome [1] | outcome [2] | activity, negative = cell killing [3, 7] -7.47% | activity, negative = cell killing [3, 8] -9.18% | activity, negative = cell killing [3, 9] -17.1% | max response [5] -4.25% | outcome [6]

COc1ccc(O)cc1
inactive: outcome [1] | outcome [2] | activity, negative = cell killing [3, 7] -15% | activity, negative = cell killing [3, 8] -17.8% | activity, negative = cell killing [3, 9] -24.9% | outcome [4] | max response [5] -3% | outcome [6]

O=c1[nH]c2cc(C(F)(F)F)c(N3CCOCC3)cc2n(CP(=O)(O)O)c1=O
inactive: outcome [1] | outcome [2] | activity, negative = cell killing [3, 7] -1.62% | activity, negative = cell killing [3, 8] -2.48% | activity, negative = cell killing [3, 9] -20.3% | outcome [4]

O=C(CN1CCNCC1)NC1CCCCC1
inactive: outcome [1] | outcome [2] | activity, negative = cell killing [3, 7] -13.1% | activity, negative = cell killing [3, 8] -7.64% | activity, negative = cell killing [3, 9] -22.5% | outcome [4]

Cc1c(NC(C)C)c(=O)n(-c2ccccc2)n1C
inactive: outcome [1] | outcome [2] | activity, negative = cell killing [3, 7] 0.947% | activity, negative = cell killing [3, 8] -9.1% | activity, negative = cell killing [3, 9] -2.3% | outcome [4]

Cc1cc(=O)[nH]c(=S)[nH]1
inactive: outcome [1] | outcome [2] | activity, negative = cell killing [3, 7] -11.2% | activity, negative = cell killing [3, 8] 2.62% | activity, negative = cell killing [3, 9] -26.3% | outcome [4] | max response [5] -6.87% | outcome [6]

Cc1cccc(C(=O)O)c1O
inactive: outcome [2] | activity, negative = cell killing [3, 7] -1.64% | activity, negative = cell killing [3, 8] -5.93% | activity, negative = cell killing [3, 13] -19.5% | activity, negative = cell killing [3, 9] -18.8% | outcome [4]

CC(C)=CCC[C@@](C)(O)[C@H]1CC=C(C)CC1
inactive: outcome [1] | outcome [2] | activity, negative = cell killing [3, 7] -3.12% | activity, negative = cell killing [3, 8] 18.2% | activity, negative = cell killing [3, 9] -10.5% | outcome [4]

O=C(O)CCCCC1CCSS1 (stereo unspecified)
inactive: outcome [1] | outcome [2] | activity, negative = cell killing [3, 7] -9.35% | activity, negative = cell killing [3, 8] -12.2% | activity, negative = cell killing [3, 9] -7.1% | outcome [4] | max response [5] -15% and -8.97% | outcome [6]

NS(=O)(=O)c1cc(-c2nn[nH]n2)c(NCc2cccs2)cc1Cl
inactive: outcome [1] | outcome [2] | activity, negative = cell killing [3, 7] 0.416% | activity, negative = cell killing [3, 8] -1.64% | activity, negative = cell killing [3, 9] -29.2% | outcome [4]

C[C@H]1COc2c(C3(N)CC3)c(F)cc3c(=O)c(C(=O)O)cn1c23
inactive: outcome [1] | outcome [2] | activity, negative = cell killing [3, 7] -13.2% | activity, negative = cell killing [3, 9] -15.1% | outcome [4]

Cc1cccc(C)c1NC(=O)CC12CCCN1CCC2
inactive: outcome [1] | outcome [2] | activity, negative = cell killing [3, 7] -10.6% | activity, negative = cell killing [3, 8] -15.8% | outcome [4]

Cc1cc(C)nc(NS(=O)(=O)c2ccc(N)cc2)n1
inactive: outcome [1] | outcome [2] | activity, negative = cell killing [3, 7] -8.37% | activity, negative = cell killing [3, 13] -19.9% | activity, negative = cell killing [3, 9] -16.8% | max response [5] 4.51% and 0.319%

NC(=O)N[C@@H](CCC(=O)O)C(=O)O
inactive: activity, negative = cell killing [3, 7] -6.35% | activity, negative = cell killing [3, 8] -8.74% | activity, negative = cell killing [3, 13] -22.8% | activity, negative = cell killing [3, 9] -19.7% | outcome [4]

CCCCCCCC(=O)OCC(COC(=O)CCCCCCC)OC(=O)CCCCCCC
inactive: outcome [1] | outcome [2] | activity, negative = cell killing [3, 7] -10.1% | activity, negative = cell killing [3, 8] -25.3% | activity, negative = cell killing [3, 9] -9.12% | max response [5] -0.801% | outcome [6]

C=CCN1C[C@H](C(=O)N(CCCN(C)C)C(=O)NCC)C[C@@H]2c3cccc4[nH]cc(c34)C[C@H]21
inactive: outcome [1] | outcome [2] | activity, negative = cell killing [3, 7] -13.1% | outcome [4]

O=C(OOC(=O)c1ccccc1)c1ccccc1
inactive: outcome [1] | outcome [2] | activity, negative = cell killing [3, 7] -7.59% | activity, negative = cell killing [3, 8] -7.12% | activity, negative = cell killing [3, 9] -4.84% | outcome [4] | max response [5] -0.865% | outcome [6]

CC1CCN(CCCC(=O)c2ccc(F)cc2)CC1
inactive: outcome [1] | outcome [2] | activity, negative = cell killing [3, 7] -15.8% | outcome [4]
active: Potency ([3]; tumour line A) 10 µM

O=C1c2cccc(O)c2C(=O)c2c(O)cccc21
inactive: outcome [1] | outcome [2] | activity, negative = cell killing [3, 9] -4.97% | outcome [4] | max response [5] 4.48% | outcome [6]
active: Potency ([3]; tumour line A) 11.2 µM

CC(=O)N[C@@H](Cc1ccc(O)cc1)C(=O)O
inactive: outcome [1] | outcome [2] | activity, negative = cell killing [3, 7] -9.92% | activity, negative = cell killing [3, 8] -7.49% | activity, negative = cell killing [3, 9] 6.62% | outcome [4]

OC(CCN1CCCC1)(c1ccccc1)C1CCCCC1 (stereo unspecified)
inactive: outcome [1] | outcome [2] | activity, negative = cell killing [3, 10] 3.06% | activity, negative = cell killing [3, 11] -6.65% | activity, negative = cell killing [3, 12] -11.6% | outcome [4]

CN(C/C=C/C#CC(C)(C)C)Cc1cccc2ccccc12
active: Potency ([3]; tumour line A) 20 µM
inactive: outcome [1] | outcome [2] | activity, negative = cell killing [3, 9] -0.19% | outcome [4]

CN1CCN(C(=O)C2CCCCC2)CC1
inactive: outcome [1] | outcome [2] | activity, negative = cell killing [3, 7] -7.62% | activity, negative = cell killing [3, 8] -7.41% | activity, negative = cell killing [3, 9] -23.1% | outcome [4]

Cc1cc(-n2nc3ccc(Cl)cc3n2)c(O)c(C(C)(C)C)c1
active: Potency ([3]; tumour line A) 7.94 µM
inactive: outcome [1] | outcome [2] | activity, negative = cell killing [3, 7] -1.32% | activity, negative = cell killing [3, 8] -14.3% | outcome [4]

COc1ccc(Cc2cnc(N)nc2N)cc1OC
inactive: outcome [1] | outcome [2] | activity, negative = cell killing [3, 7] 11% | activity, negative = cell killing [3, 8] -18.1% | activity, negative = cell killing [3, 9] -4.34% | outcome [4]

CCCCCCCCCCCCCCCCN
inactive: outcome [1] | outcome [2] | activity, negative = cell killing [3, 7] -8.19% | activity, negative = cell killing [3, 8] -19.2% | activity, negative = cell killing [3, 9] -20.5% | outcome [4]

Cc1ccccc1N=Nc1ccc(N=Nc2c(O)ccc3ccccc23)c(C)c1
inactive: outcome [1] | outcome [2] | activity, negative = cell killing [3, 7] -15.7% | activity, negative = cell killing [3, 8] -2.5% | activity, negative = cell killing [3, 9] -1.06% | outcome [4]

CC1(c2ccccc2)OC(C(=O)O)=CC1=O (stereo unspecified)
inactive: outcome [1] | outcome [2] | activity, negative = cell killing [3, 7] -1.24% | activity, negative = cell killing [3, 8] -9.61% | activity, negative = cell killing [3, 9] -15.9% | outcome [4]

O=C(CCBr)N1CCN(C(=O)CCBr)CC1
inactive: outcome [1] | outcome [2] | activity, negative = cell killing [3, 7] -9.14% | activity, negative = cell killing [3, 8] -7.7% | activity, negative = cell killing [3, 9] -5.97% | outcome [4]

CCCOC(=O)c1ccc(N)cc1
inactive: outcome [1] | outcome [2] | activity, negative = cell killing [3, 8] -16.4% | outcome [4]
active: Potency ([3]; tumour line C) 25.9 µM

CC[N+](CC)(CC(=O)Nc1c(C)cccc1C)Cc1ccccc1
inactive: outcome [1] | outcome [2] | activity, negative = cell killing [3, 7] -20.4% | activity, negative = cell killing [3, 8] -18.5% | activity, negative = cell killing [3, 9] -28% | outcome [4] | max response [5] 0.531% | outcome [6]

CC(=O)Nc1ccc(OCCOCCOc2ccc(NC(C)=O)cc2)cc1
inactive: outcome [1] | outcome [2] | activity, negative = cell killing [3, 7] -5.83% | activity, negative = cell killing [3, 9] -16.3% | outcome [4]

O=c1[nH]c(=O)n([C@H]2C[C@H](O)[C@@H](CO)O2)cc1I
inactive: outcome [1] | outcome [2] | activity, negative = cell killing [3, 10] -27.4% | activity, negative = cell killing [3, 11] -17% | activity, negative = cell killing ([3]; at 21.3 µM (top of the series), tumour line A) -18.1% | outcome [4]

Cc1ccc(S(=O)(=O)NC(=O)NC2CCCCC2)cc1
inactive: outcome [1] | outcome [2] | activity, negative = cell killing [3, 7] -0.759% | activity, negative = cell killing [3, 8] 4.18% | activity, negative = cell killing [3, 9] -11.1% | outcome [4]
